Test results taken from paper PMC4336329 (PLoS ONE, 2015).
Among all 310,000 compounds or so, about 14,000 (4.5%) showed an effect of 50% or more. Effects have a minus sign here. For the sample, strong results were picked, then their nearest neighbours and some compounds at random.

biological target: human ether-à-go-go-related gene (hERG) potassium channel (human, UniProt Q12809); experiment: primary screen, population patch clamp on CHO cells stably expressing hERG; higher = less effect of the substance
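Further: peak tail current of the secondary pulse compared with the same well before compound.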

human ether-à-go-go-related gene (hERG) potassium channel, sequence (Q12809 whole entry, looked up): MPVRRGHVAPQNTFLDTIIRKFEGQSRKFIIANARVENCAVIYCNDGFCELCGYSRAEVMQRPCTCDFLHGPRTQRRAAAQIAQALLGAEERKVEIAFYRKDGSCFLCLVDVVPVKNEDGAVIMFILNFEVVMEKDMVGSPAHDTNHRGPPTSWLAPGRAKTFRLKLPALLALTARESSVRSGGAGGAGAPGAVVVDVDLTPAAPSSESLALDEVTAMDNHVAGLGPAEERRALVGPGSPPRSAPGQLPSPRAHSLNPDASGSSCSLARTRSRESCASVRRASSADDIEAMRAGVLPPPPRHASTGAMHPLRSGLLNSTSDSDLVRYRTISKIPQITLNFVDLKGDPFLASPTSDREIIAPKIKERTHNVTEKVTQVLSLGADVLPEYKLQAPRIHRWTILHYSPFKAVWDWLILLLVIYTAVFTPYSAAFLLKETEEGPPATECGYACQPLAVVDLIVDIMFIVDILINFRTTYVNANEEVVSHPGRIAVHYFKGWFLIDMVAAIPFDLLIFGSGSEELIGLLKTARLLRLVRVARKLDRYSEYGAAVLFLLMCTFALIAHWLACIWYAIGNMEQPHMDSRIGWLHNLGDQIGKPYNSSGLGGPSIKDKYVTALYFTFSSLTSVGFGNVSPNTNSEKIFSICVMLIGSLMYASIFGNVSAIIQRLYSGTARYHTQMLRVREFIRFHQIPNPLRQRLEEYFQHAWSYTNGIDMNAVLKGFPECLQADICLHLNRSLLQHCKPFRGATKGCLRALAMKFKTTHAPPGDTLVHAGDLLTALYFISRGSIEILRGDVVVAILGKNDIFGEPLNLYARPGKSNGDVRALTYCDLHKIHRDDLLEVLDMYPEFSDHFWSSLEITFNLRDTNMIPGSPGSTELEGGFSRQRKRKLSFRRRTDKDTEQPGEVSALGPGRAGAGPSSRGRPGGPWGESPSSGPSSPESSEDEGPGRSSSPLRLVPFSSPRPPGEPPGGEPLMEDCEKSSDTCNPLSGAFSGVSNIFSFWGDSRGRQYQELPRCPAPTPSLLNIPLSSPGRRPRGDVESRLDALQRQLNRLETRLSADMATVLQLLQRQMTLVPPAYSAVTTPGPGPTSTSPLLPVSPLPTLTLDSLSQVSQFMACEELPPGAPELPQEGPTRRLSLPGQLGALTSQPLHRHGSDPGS

SMILES | hERG current change (%, negative = inhibition) at 10uM
Cc1ccc2[nH]c3c(Cl)ncnc3c2c1 | 5.18%
NC(=O)C1(N2CCCCC2)CCN(C(=O)CSc2nc3ccccc3o2)CC1 | -4.85%
CC1Sc2ccc(C(=O)NCc3cccc(C(F)(F)F)c3)cc2NC1=O (stereo not shown) | -4.86%
S=C(Nc1ccc(Cl)cc1)NC1CC2CCCC(C1)N2C1CCCC1 (stereo not shown) | -55.5%
Cc1cc(NC(=O)CN(C)S(=O)(=O)c2ccc(-c3ccc(=O)[nH]n3)s2)ccc1Br | 7.95%
CN1CCN(c2nc3ccccn3c(=O)c2/C=C(\C#N)S(=O)(=O)c2ccc(Cl)cc2)CC1 | -51.9%
COc1ccc(CC(=O)Nc2cc(C)on2)cc1OC | 2.2%
COc1ccccc1CNC(=O)C/C(C)=N/NC(=O)COc1ccc(C)cc1Br | -63.9%
Cc1ccc(C2Oc3ccccc3C3=C2C(c2cccs2)n2ncnc2N3)cc1 (stereo not shown) | -7.55%
CCOC(=O)c1c(CSc2nc(C)cc(C)c2C#N)n(C)c2cc(Br)c(OC(C)=O)cc12 | 8.76%
Fc1ccc(Br)cc1C1C=C(c2ccc(Br)s2)Nc2ncnn21 (stereo not shown) | 9%
COC(=O)c1ccc(NC(=O)CSc2nn3c(=O)c(C)nnc3s2)cc1 | 7.44%
Cc1cccc2[nH]c(CN(C)C(=O)CC3C(=O)NCCN3CC(C)(C)C)nc12 (stereo not shown) | 3.23%
COc1ccc(N(CC(=O)Nc2cc(Cl)ccc2OC)C2=NC3CS(=O)(=O)CC3S2)cc1 (stereo not shown) | -7.35%
COc1cccc(C(=O)N2CCN(C3CCC(c4ccccc4)CC3)CC2)c1OC.O=C(O)C(=O)O (stereo not shown) | -10.1%
O=C(OCc1nnc(-c2ccc([N+](=O)[O-])cc2)o1)C1CCN(C(=O)c2ccc(F)cc2)CC1 | -76%
COc1ccc(CN(C)C2CCN(C)CC2)cc1OC | 21.8%
C=CCn1cnc2c(oc3ccccc32)c1=O | 4.04%
CC(C)c1ccc(N(C(=O)c2csnn2)C(C(=O)NC(C)(C)C)c2ccncc2)cc1 (stereo not shown) | -42.8%
COc1cc(CNn2cn[nH]c2=S)cc(Br)c1OCc1ccccc1F | 6.75%
Cc1ccc(-c2noc(CCC(=O)Nc3ccccc3N3CCN(C)CC3)n2)cc1 | -33.7%
COc1ccccc1N(C)S(=O)(=O)c1ccc(C(=O)OC(C)C(=O)NCc2ccc3c(c2)OCO3)cc1 (stereo not shown) | -41.6%

SMILES | hERG current change (%, negative = inhibition) at 10uM
O=C(Cc1ccc(S(=O)(=O)N2CCOCC2)s1)N1CCN(c2ccc(C(F)(F)F)cc2[N+](=O)[O-])CC1 | -54.8%
C/C(=N\NC(=S)NCc1ccccc1)c1ccc2ccccc2c1 | 15.9%
NC(=O)C(=O)N/N=C/c1c[nH]c2ccc(Br)cc12 | 12.7%
O=C(CCCNS(=O)(=O)c1cccc2nsnc12)NCc1ccc(Cl)cc1 | -37.9%
CCCN(C(=O)CSc1nnc(-c2ccoc2C)n1N)C1CCS(=O)(=O)C1 (stereo not shown) | 5.3%
Cc1ccc(S(=O)(=O)N2CCC(C(=O)OCC(=O)N3CCC(C)CC3)CC2)cc1C | 7.85%
CCCCC[C@H]1CN(Cc2ccc(OC)cc2)C(=O)[C@@H]1CC(=O)NCc1ccccc1 | -38.6%
OCCC1CN(C2CCN(c3ccccc3)CC2)CCN1Cc1ccc(F)c(F)c1 (stereo not shown) | -71.2%
CC(C)c1ccc(NC(=O)c2ccc(NS(C)(=O)=O)cc2)cc1 | 3.29%
O=C(/C=C/c1cccc([N+](=O)[O-])c1)NCc1ccccc1 | -23.2%
CCNC(=S)N1CCN(CC(=O)Nc2ccc(Br)cc2)CC1 | -61.4%
Cn1nc(C(F)(F)F)c(-c2ccccc2)c1NC(=O)CSCC(=O)O | 12.2%
COc1c(C)cccc1C(=O)Nc1cc(Cl)ccc1N1CCOCC1 | 7.1%
Cc1ccc(OC(C)c2nnc(N)s2)cc1Cl (stereo not shown) | -2.12%
Cc1ccc(C(=O)N/C(=C\c2ccco2)C(=O)NCCCN2CCOCC2)cc1C | -12.7%
O=C(O)c1cccc(CSc2nc(-c3ccccc3)cc(C(F)(F)F)n2)c1 | 0.347%
COc1ccc(CCC(C)NCc2ccc(Cl)c(Cl)c2)cc1 (stereo not shown) | -53.7%
Cc1oc2cc(Br)c(O)c(Br)c2c1-c1ccccc1 | -13.5%
Cc1ccc(NC(=O)C(=O)NCCN2CCN(Cc3ccc([N+](=O)[O-])cc3)CC2)cc1 | -72.8%
Cc1nc(=S)c2c([nH]1)-c1ccccc1CC21CCCCC1 | 10.8%
COc1ccc(CNC(=O)c2n[nH]c3ccccc23)cc1OC | 11.6%
Cc1ccccc1-c1nc2cc(N)ccc2o1 | -15.6%

SMILES | hERG current change (%, negative = inhibition) at 10uM
CC1(C)Cc2c(sc3c2C(=O)N(c2ccccc2)C2=NCCCN23)CO1 | 3.7%
COc1ccc(OCC(O)CN2CCN(CC(O)COc3ccc(OC)cc3)CC2)cc1 (stereo not shown) | -47.5%
Cc1ccc(O)c(C2=Nc3ccccc3N=C(c3cccc([N+](=O)[O-])c3)C2)c1 | 20.9%
O=C(NCCCN1CCOCC1)c1onc(CSc2ccccc2)c1C(=O)NCCCN1CCOCC1 | 4.97%
COc1ccc(NC(=S)NCCc2c[nH]c3ccccc23)cc1 | -7.49%
Cc1ccc(C)c(NC(=S)N2CCN(Cc3ccccc3)CC2)c1 | 11.2%
CCOC(=O)c1ccccc1NC(=O)COc1cc(=O)n(CC)c2ccccc12 | 5.47%
CCOC(=O)C1(Cc2cccc(OC)c2)CCN(C(C)CC(C)(C)O)CC1 (stereo not shown) | -28.5%
CCOn1c(=O)c(=O)n(OC)c2ccccc21 | -6.73%
CCOC(=O)Cn1c(=O)n(Cc2ccco2)c(=O)c2ccc(C(=O)NCCc3ccccc3)cc21 | -53.2%
Cc1ccc[n+](CC(=O)c2ccccc2)c1.[Br-] | 13.7%
COc1ccc(C2/C=C\CN(C(=O)OCc3ccccc3)CC(=O)N2Cc2ccc(F)cc2)cc1 (stereo not shown) | -26%
COC(=O)c1cc(S(=O)(=O)NCC2CCN(Cc3cccc(Cl)c3)CC2)c[nH]1 | -41.9%
CCc1nc(N(CC)CC)c2oc3ccccc3c2n1.Cl | -21.1%
CCOC(=O)c1c(C)n(CC(O)CN2CCOCC2)c2cc(Br)c(OC)cc12.Cl (stereo not shown) | -24%
O=C(CSc1nnc(-c2ccncc2)n1-c1ccc(Cl)cc1)NCc1cccs1 | -15.3%
COc1ccc(CC(=O)NCc2cccs2)cc1OC | 2.71%
CCOC(=O)C1(CCOc2ccccc2)CCN(Cc2ccc(NC(C)=O)cc2)CC1 | -79.3%
O=C(Cn1cc(SCc2ccc(F)cc2)c2ccccc21)N1CCOCC1 | -29.9%
O=C(c1ccco1)N1CCN(Cc2nnc(-c3cccc(Br)c3)o2)CC1 | -62.2%
COc1ccc(NC(=O)CN2CCN(c3ccc(F)cc3)CC2)cc1 | -4.62%
CCOc1cccc(CNCCc2c(C)[nH]c3ccc(OC(F)(F)F)cc23)c1O.O=C(O)C(=O)O | -51.9%

SMILES | hERG current change (%, negative = inhibition) at 10uM
COc1ccccc1C(=O)Nc1cccc(NC(=O)c2ccccc2OC)n1 | 8.14%
O=C(Nc1ccc2ccccc2c1)NC1CCS(=O)(=O)C1 (stereo not shown) | 6.88%
CC(=O)Nc1ccc(NS(=O)(=O)c2cc(Cl)ccc2Cl)cc1 | -14.8%
Cc1cn2c(N)c(/C=C3\C=Nc4ccccc43)c(=O)nc2s1 | 2.43%
O=C(N1CCC(n2nc(-c3ccccc3)oc2=O)CC1)C1(c2ccccc2)CC1 | -17.5%
COc1c(Cl)cc(C(=O)Nc2ccccc2-c2ccccc2)cc1Cl | 0.345%
CCOc1ccc(CC(=NCCc2ccccc2)C2=C(O)CC(C)(C)CC2=O)cc1OCC | -21.3%
N#Cc1ccsc1NC(=O)COC(=O)c1cc(Br)ccc1O | -22.2%
COc1ccc(C2CN(C)CC2C(=O)c2ccc(C)cc2)cc1Cl (stereo not shown) | -63%
COc1cccc(NC(=O)C2CC2)c1 | 2.97%
CCC1CCCCN1C(=O)c1cc(COc2ccc3ncccc3c2)on1 (stereo not shown) | 0.129%
O=C(Nc1ccc(Cl)cc1)N(Cc1cccnc1)Cc1ccco1 | -63.9%
CN1CCN(C(=O)c2cnn(-c3ccccc3)c2NC(=O)c2ccccc2Br)CC1 | 3.72%
Cc1ccc(C2c3[nH]c4ccccc4c3C[C@H]3C(=O)N(c4ccccc4C(=O)NCCCN4CCOCC4)C(=O)N23)cc1 (stereo partly shown) | -54.6%
C#CCOCCOCCOCCNc1nc(N2CCN(C(=O)C([C@@H](C)CC)n3cc(C(N)Cc4ccc(O)cc4)nn3)CC2)nc(N2CCN(C(=O)[C@H](CCC(=O)O)n3cc(C(N)[C@H](C)CC)nn3)CC2)n1.Cl (stereo partly shown) | 4.5%
CC(C)c1ccc(/C=C(\NC(=O)c2ccccc2)C(=O)NCCCn2ccnc2)cc1 | -78.2%
O=C(CN1CCC(C(=O)c2ccc3c(c2)OCCO3)CC1)NCc1ccc(F)cc1 | -30.2%
CCOc1cc(C2Nc3ccccc3C(=O)N2c2ccccc2OC)ccc1O (stereo not shown) | 1.46%
COC(=O)c1ccc(COC(=O)CNC(=O)c2ccco2)cc1 | 17.3%
